Potency and affinity values are given separately. Results filed as inconclusive are left out. Where a call stands in place of a potency, no number is given. A number with no mark means an inactive call. Active and inactive are the calls of the source.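 The calls were made as follows: active = signal loss with fitted half-maximal concentration at or below twice the top valid tested dose in every test run; inconclusive = runs disagree, flat 30 to 70% signal loss, or poor fit; inactive = all runs flat, opposite direction, or potency beyond limit.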
assay: HEK293T cytotoxicity, dose response, cytotoxicity control for miR-122 modulator project, cell-based, inhibitor set, cherry-pick, set 2 (AID 720697); settings: HEK293T viability, CellTiter-Glo luminescence, 48 h; series mostly up to 26 µM

| Structure (SMILES) | outcome | activity change, negative = cytotoxicity |
| --- | --- | --- |
| CNC(=O)C[C@H]1CC[C@@H]2[C@H](COc3ccc(NC(=O)Nc4cccc(F)c4)cc3C(=O)N2C)O1 | inactive | – |
| CC(=O)c1cccc(S(=O)(=O)NCC2CCCCC2)c1 | inactive | – |
| C/C=C/c1ccc([C@@H]2[C@@H](CNC(=O)CC)N(Cc3ccccn3)[C@H]2CO)cc1 | inactive | – |
| CNC(=O)C[C@H]1CC[C@@H]2[C@H](COc3ccc(NC(=O)c4ccccc4OC)cc3C(=O)N2C)O1 | inactive | – |
| C[C@@H]1CN([C@H](C)CO)S(=O)(=O)c2ccc(C3=CCCCC3)cc2O[C@@H]1CN(C)C(=O)Cc1ccncc1 | inactive | – |
| CCC(=O)N1[C@H](CN(C(C)C)S(C)(=O)=O)[C@H](c2ccccc2)[C@@H]1CO | inactive | – |
| CN1C(=O)c2cc(NC(=O)Nc3cccc(Cl)c3)ccc2OC[C@H]2O[C@@H](CC(=O)NCCc3ccncc3)CC[C@H]21 | inactive | – |
| CO[C@H]1CN(C)C(=O)c2cc(NC(=O)Nc3ccc(Cl)c(Cl)c3)ccc2OC[C@@H](C)NC[C@@H]1C | inactive | – |
| CN(C)C(=O)c1ccc(-c2ccc([C@H]3[C@@H](CO)N4CCCCN(C(=O)C5CCCC5)C[C@@H]34)cc2)cc1 | inactive | – |
| COC(=O)C[C@H]1CC[C@H]2[C@@H](COc3ccc(NC(=O)Nc4c(C)noc4C)cc3C(=O)N2C)O1 | inactive | – |
| CC(=O)Nc1ccc2c(c1)C(=O)N(C)[C@H]1CC[C@H](CC(=O)NC3CCCCC3)O[C@@H]1CO2 | inactive | – |
| C[C@@H]1CN([C@@H](C)CO)C(=O)c2cccc(NS(C)(=O)=O)c2O[C@H]1CN(C)S(=O)(=O)c1ccc(Cl)cc1 | inactive | – |
| CCNC(=O)Nc1ccc2c(c1)C(=O)N(C)[C@H]1CC[C@H](CC(=O)NCc3ccccc3F)O[C@H]1CO2 | inactive | – |
| CCCN(C[C@@H]1N[C@@H](CO)[C@H]1c1ccc(-c2cccnc2)cc1)C(C)=O | inactive | – |
| O=C(c1ccc(CNc2c(NC3CCCCC3)c(=O)c2=O)cc1)N1CCc2ccccc21 | inactive | – |
| CN(C)CCCN(C(=O)CCc1ccccc1)c1nc2ccc(Br)cc2s1 | inactive | – |
| C/C=C/c1ccc([C@@H]2[C@@H](CO)N(S(C)(=O)=O)[C@H]2CN(C)C(=O)CC)cc1 | inactive | – |
| CC(=O)N1[C@H](CO)[C@@H](c2ccccc2)[C@H]1CN(CC(C)C)C(=O)c1ccccn1 | inactive | – |

| Structure (SMILES) | outcome | activity change, negative = cytotoxicity |
| --- | --- | --- |
| COc1cccc(CNC(=O)C[C@@H]2CC[C@@H]3[C@@H](COc4ccc(NC(C)=O)cc4C(=O)N3C)O2)c1 | inactive | – |
| COCC(=O)Nc1ccc2c(c1)C(=O)N(C)[C@@H]1CC[C@H](CC(=O)NC3CCCC3)O[C@H]1CO2 | inactive | – |
| COc1cccc(C(=O)N2C[C@H]3[C@@H](c4ccccc42)[C@H](CO)N3C(C)=O)c1 | inactive | – |
| CN1C(=O)c2cc(NC(=O)c3cccs3)ccc2OC[C@@H]2O[C@@H](CC(=O)NCCN3CCCCC3)CC[C@@H]21 | inactive | – |
| COc1cc(C(=O)Nc2ccc(S(=O)(=O)N3CCCCC3C)cc2)cc(OC)c1OC (stereo not given) | inactive | – |
| CO[C@@H]1CN(C)C(=O)c2ccc(NC(=O)c3ccc(Oc4ccccc4)cc3)cc2OC[C@H](C)NC[C@H]1C | inactive | – |
| OC(c1cc(C(F)(F)F)nc2c(Cl)cc(Cl)cc12)C1CCCCN1 (stereo not given) | inactive | – |
| CCN(CC)CCNc1nc(-c2ccccc2)nnc1C(F)(F)F | inactive | – |
| COCC(=O)N1[C@H](CO)[C@@H](c2ccccc2)[C@H]1CNC(=O)c1ccccn1 | inactive | – |
| CO[C@H]1CN(C)C(=O)c2cc(NC(C)=O)ccc2OC[C@@H](C)N(C(=O)c2ccccn2)C[C@H]1C | inactive | – |
| Cc1cccc(-n2ncc(Cl)c(Cl)c2=O)c1 | – | -3.19% [at 6 µM] |
| C/C=C/c1ccc([C@H]2[C@@H](CO)N[C@@H]2CN(CC(C)C)C(=O)c2ccccn2)cc1 | inactive | – |
| CC(C)C(=O)Nc1ccc2c(c1)C(=O)N(C)[C@@H]1CC[C@H](CC(=O)NCc3cccc(F)c3)O[C@H]1CO2 | inactive | – |
| COC(=O)C[C@@H]1CC[C@H]2[C@@H](COc3ccc(NC(=O)c4ccc(F)c(F)c4)cc3C(=O)N2C)O1 | inactive | – |
| COc1nnc(-c2ccc(N3CCOCC3)c(NC(=O)c3ccccc3)c2)c2ccccc12 | inactive | – |
| Cc1ccccc1NC(=O)Nc1ccc2c(c1)C(=O)N(C)[C@@H]1CC[C@H](CC(=O)NCC3CC3)O[C@@H]1CO2 | inactive | – |
| Cc1ccccc1-c1ccc2c(c1)O[C@@H](CN(C)C(=O)Nc1ccc(F)cc1)[C@@H](C)CN([C@@H](C)CO)S2(=O)=O | inactive | – |
